RE007 growth inh = less growth of the S. pombe RE007 Vpr strain | S. pombe RE007 Vpr strain, BacTiter-Glo ATP luminescence, 24 h | Potency, µM (top dose mostly 92.2 µM), usual class: inhibitors | hit rate 0.21% among 360,000; active = well fitted falling curve with a large enough effect; inconclusive = small, poorly fitted or top-dose-only effect; inactive = no such curve, though single readings can be large or run the other way; note: nearly all actives have a fitted effect of over 50% in size
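Fission yeast strain RE007, carrying one chromosomally integrated HIV-1 vpr copy, was seeded at OD 0.01 in PMG+AL medium with 23 nL pinned compound. After 24 h at 30 °C and 99% humidity, viability was read by BacTiter-Glo luminescence.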
Sm TGR inh = inhibitors of Schistosoma mansoni thioredoxin glutathione reductase. purified TGR, DTNB reduction, TNB absorbance 405 nm. Potency, µM (titrated, usually from 114 µM), actives largely listed as inhibitors. hit rate 3% among 360,000. Q962Y6. AID 485364; note: nearly all actives have a fitted effect of over 60% in size
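First, TGR (20 nM dispensed) and NADPH were mixed with compound. Second, a 15 min room-temperature incubation followed. Third, further NADPH and then DTNB were added to start the reaction. Finally, TNB absorbance was monitored kinetically.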
Tb PYK inh = blocks Trypanosoma brucei pyruvate kinase; Q57TT1; TbPYK enzyme, Kinase-Glo Plus ATP luminescence, 45 min; Potency, µM (doses to about 76.8 µM), most hits filed as inhibitors; hit rate 0.12% among 410,000; note: nearly all actives have a fitted effect of over 50% in size
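Luminescence from Kinase-Glo Plus, added after a 45-minute room-temperature reaction, served as the end-point read-out. The enzyme and substrate were preincubated with compound before ADP (130 uM final) initiated turnover. Concentration-effect curves came from normalized qHTS data.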
LmPK inh = LmPK (Leishmania mexicana) enzyme inhibition. purified LmPK, Kinase-Glo ATP luminescence, 1 h. Q27686. hit rate 0.37% among 290,000. Potency, µM (titrated, usually from 57.5 µM), most hits filed as inhibitors. AID 1721
Target sequence (Q27686 whole entry, looked up): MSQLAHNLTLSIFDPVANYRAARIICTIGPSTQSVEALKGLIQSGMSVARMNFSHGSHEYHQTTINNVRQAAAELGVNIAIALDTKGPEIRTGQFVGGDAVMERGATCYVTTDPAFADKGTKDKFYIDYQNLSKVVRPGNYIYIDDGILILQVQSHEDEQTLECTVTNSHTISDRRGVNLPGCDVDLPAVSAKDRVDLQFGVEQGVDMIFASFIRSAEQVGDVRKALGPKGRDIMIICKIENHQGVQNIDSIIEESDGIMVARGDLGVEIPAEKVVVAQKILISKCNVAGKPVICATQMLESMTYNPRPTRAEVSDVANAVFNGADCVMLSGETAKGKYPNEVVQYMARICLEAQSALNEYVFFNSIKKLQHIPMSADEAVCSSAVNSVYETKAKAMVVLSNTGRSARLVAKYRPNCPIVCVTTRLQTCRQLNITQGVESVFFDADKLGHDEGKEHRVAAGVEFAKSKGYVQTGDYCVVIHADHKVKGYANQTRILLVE
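In 50 mM imidazole pH 7.2 with 7 mM MgCl2, LmPK (0.1 nM) turned over PEP (0.5 mM) and ADP (0.1 mM) for 1 h at room temperature. Luciferase read-out of ATP.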
AMA1 RON2 block = inhibitors of Plasmodium falciparum AMA1-RON2 interaction; AlphaScreen AMA1-biotinylated RON2 peptide binding; Potency, µM (top dose mostly 58.2 µM), most hits filed as inhibitors; hit rate 0.2% among 360,000; AID 720542; note: nearly all actives have a fitted effect of over 45% in size
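AMA1 (3D7) with his tag at 25 nM final met compounds first, then biotinylated RON2 peptide at 25 nM; detection used donor plus acceptor beads, 10 µg/mL apiece, read by AlphaScreen after 30 min at room temperature.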
Large screens that a line does not name were inactive. This is a sample that favours compounds with a hit; in the whole collection about 3.2% have one here. Unless noted, calls come from the whole dose curve; as a rule, active = well fitted curve in the direction sought with a large enough effect; inconclusive = small, poorly fitted or top-dose-only effect, or another doubt; inactive = no such curve, though single readings can be large; an effect the other way counts as inactive or inconclusive.

O=C(COc1cccc2ccccc12)N/N=C/c1ccco1	none
O=c1[nH][nH]c(-c2ccccc2O)c1C(C[N+](=O)[O-])c1ccc(Cl)cc1Cl (stereo not drawn)	none
C[C@H]1Cc2c(-c3ccccc3)nc3c(c2CO1)CN(S(=O)(=O)c1ccc(C#N)cc1)CC3	none (no result: RE007 growth inh, Sm TGR inh, Tb PYK inh, AMA1 RON2 block)
CC(C(=O)N(C)C1CCS(=O)(=O)C1)N1C(=O)/C(=C/c2ccco2)SC1=S (stereo not drawn)	Sm TGR inh 25µM
O=S1(=O)C=C(Sc2nc3cc(Cl)ccc3o2)c2ccccc21	Sm TGR inh 1.6µM
CC1CCN(c2nc3ccc(C(=O)NCc4ccccc4Cl)cc3s2)CC1	none (no result: RE007 growth inh, LmPK inh, AMA1 RON2 block)
CC1(OC(=O)C2CCCC2)C(=O)C=C2C=C(c3ccsc3)N(CCCCO)C=C2C1=O (stereo not drawn)	none
Oc1c(Br)cc(C2N=C(c3ccccc3)NO2)cc1Br (stereo not drawn)	RE007 growth inh inconclusive, Sm TGR inh 50µM, Tb PYK inh inconclusive
Fc1ccccc1-n1ncc2c1ncn1nc(-c3ccccc3Cl)nc21	none (no result: RE007 growth inh, LmPK inh, AMA1 RON2 block)
COC(=O)C1=COC(C)C2CN3CCc4c([nH]c5cc(OC)c(OC)cc45)C3CC12 (stereo not drawn)	Sm TGR inh 20µM
CSc1ccccc1NC(=O)CN(C)Cc1ccc(Br)cc1	none
Cc1ccc2c(c1)c(=O)c1c3n2CCN(C(=O)CCl)C3CC1 (stereo not drawn)	Sm TGR inh 3.2µM
CCOC(=O)CCCCC(=O)c1[nH]c(=O)[nH]c1CSc1nc2ccccc2[nH]1	Sm TGR inh 3.2µM
CCc1nc(N2CCN(C(=O)c3ccco3)CC2)c2c3c(sc2n1)CCCC3	Sm TGR inh 56.2µM
O=C1c2ccccc2-c2onc3ccc(NCc4ccco4)c1c23	RE007 growth inh 28µM, Sm TGR inh 11µM
COc1cc(C2CC(=O)Nc3ccc4ccccc4c32)ccc1OC(=O)C(C)C (stereo not drawn)	none (no result: RE007 growth inh, LmPK inh, AMA1 RON2 block)
COC(=O)c1c(NC(=O)c2nc3ccccc3s2)sc2c1CCN(C(C)=O)C2	none
Cc1ccc(-c2nnc(SCC(=O)N3CCc4ccccc43)o2)cc1	none (no result: RE007 growth inh, LmPK inh, AMA1 RON2 block)
O=[N+]([O-])c1cc(C=Nc2cccc3c(O)cccc23)ccc1Cl	Sm TGR inh 40µM (no result: RE007 growth inh, Tb PYK inh, AMA1 RON2 block)
COc1ccc(C(=O)CN2CCN(S(=O)(=O)c3ccc(F)cc3)CC2)cc1	none (no result: RE007 growth inh, LmPK inh, AMA1 RON2 block)
Cc1nc2cnc(N3CCNCC3)nc2n(-c2ccccc2)c1=O	none (no result: RE007 growth inh, Sm TGR inh, LmPK inh, AMA1 RON2 block)
O=C(CN1C(=O)/C(=C/c2ccco2)SC1=S)Nc1ccc(O)c(C(=O)O)c1	Sm TGR inh 14µM
Cc1ccc(CNC(=O)c2ccc(CNS(=O)(=O)c3ccc4c(c3)C(C)(C)C(=O)N4C)cc2)o1	Sm TGR inh 50µM
Cc1ccc(NC(=O)c2cc(N3C(=O)C=CC3=O)ccc2N2CCOCC2)cc1	RE007 growth inh 8.9µM, Sm TGR inh 0.71µM, Tb PYK inh 22µM
Cc1ccc(N2C(=O)CS(=O)(=O)CC2=O)cc1	Sm TGR inh 8.9µM
CN(C)c1nnnn1Cc1ccccc1	none
CCOc1ccccc1CNC(=O)c1cc(-c2ccc(Cl)s2)nc2ccccc12	none (no result: RE007 growth inh, LmPK inh, AMA1 RON2 block)
CCOC(=O)NC1(Nc2cccc(Cl)c2)Oc2ccccc2O1	Sm TGR inh 50µM
COc1cccc(NS(=O)(=O)c2ccc3c(c2)N(C)C(=O)CC(=O)N3C)c1	none (no result: RE007 growth inh, LmPK inh, AMA1 RON2 block)
CCCCC1=CC2=CC(=O)C(C)(OC(=O)C3CCCC3)C(=O)C2=CO1 (stereo not drawn)	Sm TGR inh 40µM
O=C(OC1CCOC1=O)c1ccccc1C(=O)c1ccc(Cl)c([N+](=O)[O-])c1 (stereo not drawn)	Sm TGR inh 25µM (no result: LmPK inh)
O=C(/C=C/c1ccco1)Nc1cccnc1Cl	Sm TGR inh 5.6µM, Tb PYK inh inconclusive, LmPK inh 16µM
Cc1ccc(OCc2ccccc2C)c([N+](=O)[O-])n1	RE007 growth inh inconclusive
CCc1cccc(-n2c(C)nc3c(cnn3-c3ccc(C)c(C)c3)c2=O)c1	none (no result: RE007 growth inh, LmPK inh, AMA1 RON2 block)
CCOc1ccc(CCNC(=O)CS(=O)Cc2nc(-c3ccccc3C)oc2C)cc1OCC (stereo not drawn)	Sm TGR inh 35.5µM
COc1ccc(-c2noc(CSc3nnc(-c4ccncc4)n3-c3ccc(C)c(C)c3)n2)cc1	none (no result: RE007 growth inh, LmPK inh, AMA1 RON2 block)
Cc1ccc(C(=O)N/C(=C/c2ccco2)C(=O)N2CCCCC2)cc1	Sm TGR inh inconclusive
Cc1cc(NCc2ccccn2)n2ncc(-c3ccc(Cl)cc3)c2n1	RE007 growth inh 28µM
Cc1ccc(C(=O)N/N=C/c2ccc(-c3ccc(Br)cc3[N+](=O)[O-])o2)o1	Sm TGR inh 50µM
O=C(COC(=O)c1ccccc1C(=O)c1ccc(Cl)c([N+](=O)[O-])c1)NC1CC1	Sm TGR inh 22µM
CC(=O)c1sc2nc(-c3ccco3)ccc2c1N	RE007 growth inh inconclusive, Sm TGR inh 0.89µM, Tb PYK inh inconclusive
